Source: PubChem
UBC13 polyUb: UBC13 polyubiquitin chain formation inhibitors, primary screen, biochemical, TR-FRET, uHTS. inhibition, % at 20 µM. hit rate 0.47% among 330,000. AID 485273, 2010; in the data active = inhibition above about 45%, passing the limit was not always enough
UHRF1 MBD2 ctr: UHRF1 methylated DNA binding inhibitors, primary screen, counter-screen for MBD2 inhibitor project, biochemical, TR-FRET, human UHRF1, single concentration | UHRF1 binding to methylated oligo | E3 ubiquitin-protein ligase UHRF1 (Homo sapiens), Q96T88 | hit rate 0.75% among 370,000 | inhibition, % at 4.4 µM; in the data active = inhibition above about 21%;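 note: UHRF1 SRA domain binding a hemimethylated CpG hairpin DNA probe; 0% = median of test compound wells and 100% = reference inhibitor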
MBD2 inh: inhibitors of MBD2 binding to methylated DNA, primary screen, biochemical, TR-FRET, DNA-binding domain, human | hit rate 0.31% among 370,000 | inhibition, % at 4.4 µM | MBD2 binding to methylated oligonucleotide; in the data active = inhibition above about 13%
Target sequence (Q9UBB5 whole entry, looked up, the tested form may be a part): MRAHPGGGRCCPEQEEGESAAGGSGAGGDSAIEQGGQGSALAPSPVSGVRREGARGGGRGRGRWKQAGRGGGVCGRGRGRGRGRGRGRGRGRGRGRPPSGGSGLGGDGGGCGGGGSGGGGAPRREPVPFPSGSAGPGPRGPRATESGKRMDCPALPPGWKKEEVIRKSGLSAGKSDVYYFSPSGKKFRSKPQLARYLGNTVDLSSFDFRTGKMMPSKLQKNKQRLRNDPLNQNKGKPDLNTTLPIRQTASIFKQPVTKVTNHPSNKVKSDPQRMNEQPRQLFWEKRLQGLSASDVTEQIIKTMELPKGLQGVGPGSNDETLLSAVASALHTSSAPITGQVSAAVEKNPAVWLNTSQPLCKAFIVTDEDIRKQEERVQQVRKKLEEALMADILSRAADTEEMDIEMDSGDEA
Neddyl block: inhibitors of cullin neddylation, primary screen, biochemical, TR-FRET, uHTS, NAE and Ubc12 | calls only at 25 µM | hit rate 0.58% among 360,000 | NEDD8-conjugating enzyme Ubc12 (Homo sapiens) + NEDD8-activating enzyme E1 regulatory … | AID 651699, 2012; in the data active = inhibition above about 36%
* = called active by the depositor; i = inactive; . = no result given; + = active, no number. The list is not random: actives were taken first. Their share in the collection is about 1.8%.

SMILES	UBC13 polyUb	UHRF1 MBD2 ctr	MBD2 inh	Neddyl block
CCCN(C)C1CN(Cc2cn(Cc3cc(C)cc(C)c3)nn2)S(=O)(=O)C1 (centres undefined)	.	22.3*	7.4	i
COc1ccc(-n2ncc3c(N4CCCCC4)ncnc32)cc1	16.0	.	.	+
COc1cccc(C(=O)N2CCN(c3ccc(N4CCOCC4)nn3)CC2)c1	6.4	2.4	-0.5	+
CCc1ccc(NC(=O)C(=O)NCC(O)c2ccccc2)cc1 (centres undefined)	-3.4	51.6*	-4.0	i
COc1ccc(CC(NC(C)=O)C(=O)NC2CCN(c3c(Cc4ccccc4)c(C)nc4ncnn34)CC2)c(OC)c1 (centres undefined)	-1.8	-0.5	3.1	i
CC(C)NC(=S)Nc1ccc2cn[nH]c2c1	5.9	22.7*	8.2	i
O=C(O)c1ccc2c(=O)n3c(nc2c1)/C(=C/c1cccc(Cl)c1Cl)CC3	0.7	-3.5	-2.5	+
COc1cccc(C#Cc2ccc3c(c2)O[C@@H](CN(C)C(=O)c2ccccn2)[C@@H](C)CN([C@H](C)CO)S3(=O)=O)c1	.	22.2*	2.7	.
CN(C)CCN1C(=O)CCC2(C)C1=CCC1C2CCC2(C)C1CCC2(C)O (centres undefined)	.	80.1*	-1.8	i
CCn1c(SCC(=O)Nc2cc(C)on2)nc2c(c1=O)SC(C)C2 (centres undefined)	-7.0	-0.1	-3.0	i
COC(=O)c1cc(OC)c(OCc2cc(C(=O)OC)oc2C)c(OC)c1	-0.3	0.1	2.8	i
COc1ccccc1[N+](=O)[O-]	2.7	2.4	3.5	i
COc1ccc(C(C)(O)c2nc(-c3ccc4ccccc4c3)cs2)cc1 (centres undefined)	.	34.5*	-7.1	i
CCCNC(=O)c1cc2c(c(-c3cccc(-c4cc5ccccc5o4)c3)n1)[C@@H](CCO)N(C(=O)NC(C)C)C2	.	27.7*	-5.3	i
COc1ccc(C(=O)N[C@H]2CCCCNC2=O)cc1OC1CCN(C(C)C)CC1	3.3	-0.6	0.3	i
CCN1CCN(CCCNC(=O)c2ccc(/C=C3/Oc4ccccc4N(Cc4cccc(C)c4)C3=O)cc2)CC1	64.0*	.	.	.
C=CCN(C(=O)c1csnn1)C(C(=O)NC1CCCC1)c1c(F)cccc1Cl (centres undefined)	0.5	0.7	3.3	i
CCCCCC1CC(=O)N(Cc2ccc(Cl)cc2)C(=O)N1 (centres undefined)	0.9	-0.7	-1.5	i
CCCCN(C(=O)c1cc(S(=O)(=O)N2CCOCC2)ccc1F)c1c(N)n(CCCC)c(=O)[nH]c1=O	.	-0.3	6.4	i
COc1ccc(C(c2c(NC(=O)c3ccco3)sc(C)c2C)N2CCOCC2)cc1 (centres undefined)	3.5	3.9	7.9	+
Cc1c(C)c2ccc(OCC(=O)NCCN3CCOCC3)c(C)c2oc1=O	-3.1	-0.1	-0.4	+
CC(C)(C)[C@@H]1/C(=C/C2CC2)N2C(=O)C[C@@H](c3ccccc3)N=C2N1Cc1ccc2c(c1)OCO2	.	2.1	4.3	.
CCC(C)N(c1nc(C)nc2c1nnn2Cc1ccccc1)C(C)CC (centres undefined)	.	-2.9	2.2	.
CN(C)S(=O)(=O)c1cccc(-c2nn(-c3ccccc3)cc2/C=C(/C#N)C(=O)NCc2ccco2)c1	-14.7	-0.3	4.6	i
CC[C@H](C)[C@@H](N)C(=O)NC[C@H]1O[C@@H](n2cnc3c(=O)[nH]c(N)nc32)[C@H](O)[C@@H]1O	.	-0.5	-2.5	i
SMILES	UBC13 polyUb	UHRF1 MBD2 ctr	MBD2 inh	Neddyl block
COc1ccc(CC(=O)NC(CC(=O)O)c2ccc(OC)cc2)cc1 (centres undefined)	-1.5	1.8	3.1	i
CCN(CC)C(=O)CCNS(=O)(=O)c1ccc(C)cc1	-1.0	-0.6	1.3	i
C=CCn1c(SCC(=O)c2ccc(O)c(O)c2)nnc1-c1cccnc1	4.0	25.0*	6.1	i
Cc1cccnc1NC(=O)COc1ccc2oc3c(c2c1)CCCC3	-1.4	-0.3	-1.4	i
Cc1nn(-c2ccc(Br)cc2)c(=O)c2ccccc12	1.4	-2.0	-0.5	i
CN(CC(=O)N1CCN(c2ccccc2)CC1)S(=O)(=O)c1cnc[nH]1	5.0	28.5*	-1.8	i
C=CCNc1ncnc2c1cnn2-c1cccc(C)c1	4.8	2.8	3.2	.
